# Assay outcomes (PubChem BioAssay)
# The list is not random: actives were taken first. Their share in the collection is about 7.9%.
# Shh pathway inh – Hedgehog pathway signaling inhibitors, primary screen, luminescence, Shh-LIGHT2 cells, Gli-luciferase. Shh-LIGHT2 Gli-luciferase reporter, 30 h. inhibition, % (no concentration beside the values). 2.1% of 22,000 active. AID 2313, 2010;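 active = mean inhibition across valid replicates above about 65%, limit read from the data; inconclusive = mean under the limit, yet half or more replicates past it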;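 also: pathway switched on by Shh-conditioned medium diluted 1 in 25 in low serum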
# MITF inh – inhibitors of MITF, primary screen, MITF inhibitor project, cell-based, luminescence | TRPM1 promoter luciferase, 24 h | inhibition, % (no concentration beside the values) | 0.28% of 37,000 active; in the data active = inhibition above about 85%; inconclusive = no clear call, values can overlap the other calls; inactive = below about 68%;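 also: human melanocyte line stably carrying TRPM1 promoter luciferase reporter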
# NOMO-1 viab – NOMO-1 AML cell viability reduction, primary screen, STK33 inhibitor project, CellTiter-Glo luminescence. NOMO-1 AML viability, 72 h. inhibition, % (test concentration not listed). 7.5% of 37,000 active; in the data active = inhibition above about 80%; inconclusive = no clear call, values can overlap the other calls
# Active calls of the source: *; u = inconclusive; x = no result shown.
SMILES,Shh pathway inh,MITF inh,NOMO-1 viab
COc1cc([N+](=O)[O-])ccc1NC(=S)Nc1nn(Cc2ccc(Cl)cc2Cl)cc1Cl,x,1.7,23.2
C[C@@H]1CN([C@H](C)CO)C(=O)c2cccc(NC(=O)c3ccncc3)c2O[C@@H]1CN(C)Cc1ccc(C(=O)Nc2ccccc2N)cc1,x,26.8,127.9*
O=C(O)c1cccc(COc2ccc(CO)cc2Cl)c1,x,88.6*,30.2
O=C(COc1ccc2cc(Br)ccc2c1)Nc1cccc([N+](=O)[O-])c1,x,-23.8,16.9
C=CCN1CCc2c(cc(O)c(O)c2Br)[C@@H](c2ccccc2)C1,30.7,31.0,109.4*
Cc1cc(-c2ccc(Cl)cc2)nc(SCC(=O)Nc2ccccc2)n1,x,-6.8,7.9
COc1ccc(CN(C)C[C@@H]2Oc3ccc(NS(=O)(=O)c4ccc(OC)cc4)cc3C(=O)N([C@@H](C)CO)C[C@H]2C)cc1,5.2,0.2,14.9
C[C@@H]1CN([C@@H](C)CO)C(=O)c2cc(NC(=O)Cn3cnnn3)ccc2O[C@@H]1CN(C)C(=O)NC1CCCCC1,-18.0,-4.1,9.6
CC(C)OC(=O)CCN1C(=O)/C(=C/c2ccccc2)SC1=S,25.2,-5.0,39.7
COc1ccc(S(=O)(=O)N(C)C[C@@H]2Oc3c(NC(=O)c4nc5ccccc5s4)cccc3C(=O)N([C@H](C)CO)C[C@@H]2C)cc1,18.7,54.4,117.0*
COc1ccc(S(=O)(=O)Nc2ccc3c(c2)CC(=O)N([C@@H](C)CO)C[C@H](C)[C@@H](CN(C)CC2CCCCC2)O3)cc1,20.1,12.4,108.8*
O=C(CSc1nnnn1-c1ccccc1)Nc1cccc(I)c1,x,9.1,4.8
O=C(O)c1nn(-c2ccccc2)c2c1CCc1occc1-2,x,7.0,6.6
CC(C)(C)c1ccc(OCC(=O)Nc2ccccc2C(N)=O)c(Br)c1,x,-89.5,23.0
O=c1cc(-c2ccccc2)oc2ccc(O)cc12,-149.2,-12.8,7.6
CCOC(=O)c1c(NC(=O)C2CC(c3cccc(Br)c3)=NO2)sc(C)c1C (stereo not given),x,8.8,0.8
CCOc1ccc(Br)cc1C(=O)NCCc1c[nH]c2ccccc12,x,5.7,34.8
O=C(Cn1nc(C(F)(F)F)c2c1CCCCC2)Nc1ccc(S(=O)(=O)N2CCCC2)cc1,x,27.0,44.9
O=C(CC1(O)C(=O)N(Cc2ccccc2)c2ccc(Cl)cc21)c1ccncc1 (stereo not given),x,15.9,117.1*
CCN(CC)CCn1nnc2c(=O)oc3ccccc3c21,x,3.1,18.9
O=C(CSc1nnc(-c2ccccn2)n1-c1ccccc1)Nc1ccc(Br)cc1,x,11.9,30.1
COc1ccc(NC(=O)Nc2cccc3c2O[C@H](CN(C)Cc2ccc(C(=O)Nc4ccccc4N)cc2)[C@@H](C)CN([C@@H](C)CO)C3=O)cc1,x,1.9,127.6*
COc1ccc(S(=O)(=O)Nc2ccc3c(c2)C(=O)N([C@H](C)CO)C[C@H](C)[C@@H](CN(C)Cc2ccccc2)O3)cc1,21.6,2.7,14.6
C[C@H](CO)N1C[C@H](C)[C@H](CN(C)C(=O)Nc2cccc3ccccc23)Oc2ccc(NS(=O)(=O)c3cccs3)cc2CC1=O,-8.1,4.4,19.9
C[C@H]1CN([C@@H](C)CO)C(=O)c2cccc(NC(=O)NC3CCCCC3)c2O[C@H]1CN(C)Cc1ccc(Oc2ccccc2)cc1,9.0,6.0,10.8
SMILES,Shh pathway inh,MITF inh,NOMO-1 viab
COc1ccc(Cl)cc1NC(=O)CSc1nnc(N)s1,x,2.0,4.3
C=C(C)C(=O)O[C@H]1C[C@@]2(C)O[C@@H]2[C@H]2O[C@H]2C(=C)[C@@H](O)[C@H]2OC(=O)C(=C)[C@@H]21,7.8,x,x
C[C@H](CO)N1C[C@H](C)[C@H](CN(C)S(=O)(=O)c2ccc(Cl)cc2)Oc2ccc(NC(=O)CCC(F)(F)F)cc2CC1=O,-12.4,19.1,121.4*
Cc1cccc(NC(c2ccc([N+](=O)[O-])cc2)c2ccc3ccc(C)nc3c2O)n1 (stereo not given),x,44.2,111.8*
Cc1noc(C)c1NC(=O)N(C)C[C@H]1Oc2ccc(NS(=O)(=O)c3ccc(Cl)cc3)cc2CC(=O)N([C@@H](C)CO)C[C@@H]1C,-14.8,-0.1,-0.2
COc1ccc(OCc2nc3ccccc3n2Cc2ccccc2F)cc1,x,4.5,13.6
CCc1ccc(OCC(=O)Nc2cccc(-c3nc4cc(Cl)ccc4o3)c2C)cc1,x,53.9,31.2
C[C@@H]1CN([C@@H](C)CO)C(=O)c2cc(NC(=O)Nc3ccc(C(F)(F)F)cc3)ccc2O[C@@H]1CN(C)S(=O)(=O)c1ccc(Cl)cc1,4.5,14.9,7.7
C[C@H]1CN([C@@H](C)CO)C(=O)c2cccc(NC(=O)Nc3ccc(C(F)(F)F)cc3)c2O[C@@H]1CN(C)Cc1ccc(Oc2ccccc2)cc1,-31.1,20.9,89.4*
Cc1ccc([N+](=O)[O-])cc1N(CC(=O)Nc1cccc(F)c1)S(C)(=O)=O,x,-0.2,40.1
COc1ccc(NC(=O)Nc2ccc3c(c2)C(=O)N([C@H](C)CO)C[C@@H](C)[C@@H](CN(C)Cc2ccc4c(c2)OCO4)O3)cc1,x,0.9,9.4
C[C@H]1CN([C@@H](C)CO)C(=O)Cc2cc(NC(=O)Nc3ccc(C(F)(F)F)cc3)ccc2O[C@H]1CN(C)Cc1ccc(Oc2ccccc2)cc1,-23.6,-4.1,25.5
O=C(CSc1nc2c(c(-c3ccccc3)n1)CCCCC2)N1N=CCC1c1ccccc1 (stereo not given),x,-26.3,-18.7
O=C(Nc1nc(-c2ccccc2)nc2c1C(=O)CCC2)c1ccccc1,28.9,-25.2,-8.0
NC(=O)CN1C(=O)C(O)(CC(=O)c2ccc(Cl)cc2Cl)c2ccccc21 (stereo not given),x,-1.1,-6.2
C=C(C)CC1C(=O)NN=C1C (stereo not given),x,-28.9,-5.3
C[C@H]1CN([C@@H](C)CO)C(=O)c2cccc(NS(=O)(=O)c3ccc(F)cc3)c2O[C@@H]1CN(C)Cc1ccc(C(=O)Nc2ccccc2N)cc1,x,27.1,94.0*
Nc1nonc1-c1nc2ccccc2n1CC(=O)Nc1cccc(Cl)c1Cl,x,31.7,118.9*
CC(C)(C)C1CC=C2[C@H](C1)[C@@H](c1ccsc1)C(C#N)=C(N)C2(C#N)C#N (stereo not given in full),1.1,5.2,22.6
C[C@@H]1CN([C@@H](C)CO)C(=O)c2cc(NS(=O)(=O)c3ccc(Cl)cc3)ccc2O[C@@H]1CN(C)S(C)(=O)=O,-0.3,-8.8,-8.6
Cc1ccc(S(=O)(=O)c2ccc(Cl)cc2)cc1S(=O)(=O)N1CCCC1,2.3,34.8,69.2
COc1ccc(NC(=O)Nc2ccc3c(c2)C(=O)N([C@H](C)CO)C[C@@H](C)[C@H](CN(C)Cc2ccc(Cl)c(Cl)c2)O3)cc1,x,2.4,-13.3
CC(C)(C)c1ccc(S(=O)(=O)CC(O)CSc2nc3c(cc2C#N)CCCC3)cc1 (stereo not given),x,-11.9,0.4
C[C@@H]1CN([C@@H](C)CO)C(=O)c2cc(N(C)C)ccc2O[C@@H]1CN(C)Cc1ccc(Cl)c(Cl)c1,18.8,-0.7,47.5
O=C(CSc1nnc(-c2cccc3ccccc23)o1)Nc1cccc(F)c1,x,12.2,-9.8
C[C@H]1CN([C@@H](C)CO)C(=O)c2cc(NS(=O)(=O)c3ccc(Cl)cc3)ccc2O[C@@H]1CN(C)Cc1ccc(C(=O)Nc2ccccc2N)cc1,x,7.8,54.6
CCOC(=O)c1cnc(S/C=C/C(=O)c2ccc(C)cc2)nc1N,32.9,30.5,119.9*
Oc1ccccc1-c1cc(-c2ccc3c(c2)OCO3)cc(-c2ccccc2)n1,-11.4,-7.2,32.5
O=C(CC1(O)C(=O)Nc2ccc(I)cc21)c1ccccn1 (stereo not given),x,16.2,89.9*
